Screens: PubChem BioAssay, National Center for Advancing Translational Sciences (NCATS)
In the library only some 21% were active in any assay of this set; here they are far more common.
Pf growth 96h: Primary qHTS for delayed death inhibitors of the malarial parasite plastid, 96 hour incubation. P. falciparum luciferase reporter growth, 96 h. actives 6.9% (n = 320,000). Potency, µM (titrated, usually from 28.7 µM), actives largely listed as inhibitors. AID 504834, 2011; active means well fitted inhibition curve with a large enough effect; inconclusive means small, poorly fitted or top-dose-only effect, or another doubt; inactive means no such curve, though single readings can be large or run the other way
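Cell-based qHTS: luciferase-tagged P. falciparum in erythrocytes (2% hematocrit, 0.05% parasitemia final) incubated with compounds for 96 hours, 37 C, 5% CO2; luciferase detection reagent then added and luminescence measured.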
Shiga inhibitor: A qHTS for Small Molecule Inhibitors of Shiga Toxin; Vero cells, Shiga toxin protein synthesis inhibition reporter; actives 9.2% (n = 290,000); inhibition, % at 38.7 µM; in the data active means inhibition mostly above about 28%, no sharp cut-off; inactive means mostly below about 43%
CHX counter: Cycloheximide Counterscreen for Small Molecule Inhibitors of Shiga Toxin; cell reporter, cycloheximide protein synthesis inhibition counterscreen; max response, %; actives 12% (n = 300,000); in the data active means max response mostly above about 13%, no sharp cut-off; inactive means mostly below about 14%; further: read at 38.3 µM for the half of the compounds with a filed dose
NS1 inh: qHTS Assay for Inhibitors of Influenza NS1 Protein Function; Potency, µM (series often up to 46.1 µM); actives 0.4% (n = 270,000); AID 2326, 2010; further: actives are rising curves; nearly all actives have a fitted effect of over 50% in size
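Compounds were scored for reversing the slow growth caused by influenza A NS1 in S. cerevisiae, measured by optical density at 600 nm. Assay medium contained 2% galactose at pH 6.0; NS1-free yeast of the same strain were the positive control.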
Pf growth 48h: Primary qHTS for delayed death inhibitors of the malarial parasite plastid, 48 hour incubation; P. falciparum luciferase growth in erythrocytes, 48 h; actives 5.9% (n = 310,000); Potency, µM (titrated, usually from 28.7 µM), most hits filed as inhibitors; active means well fitted inhibition curve with a large enough effect; inconclusive means small, poorly fitted or top-dose-only effect, or another doubt; inactive means no such curve, though single readings can be large or run the other way
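Luciferase-expressing P. falciparum in infected erythrocytes (2% hematocrit, 0.1% parasitemia final) in RPMI 1640/0.5% Albumax were exposed to compound for 48 hours at 37 C, 5% CO2; growth read as luminescence.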
SARS PLpro yeast: qHTS of Yeast-based Assay for SARS-CoV PLP; S. cerevisiae expressing SARS-CoV PLpro, growth rescue; Potency, µM (series often up to 32.9 µM), usual class: activators; actives 0.19% (n = 330,000); AID 485353, 2010; further: nearly all actives have a fitted effect of over 55% in size
Large screens that a line does not name were inactive. Unless noted, the call rests on the fitted dose curve.

Cc1noc(C)c1-c1ccc2ncnc(NCc3ccco3)c2c1	none (no result: Pf growth 96h, NS1 inh, Pf growth 48h, SARS PLpro yeast)
CC(C)c1ccc(CN2CC(C(=O)O)CC2=O)cc1 (stereo not drawn)	none (no result: Pf growth 48h)
CCC(=O)NC(c1ccccc1)c1nc2ccccc2[nH]1 (stereo not drawn)	Shiga inhibitor 67.9, CHX counter 44.1
CCCn1c(=O)n(C)c(=O)c2c(SCC(=O)NCc3ccco3)nc(C3CC3)nc21	Pf growth 96h 4.15µM (no result: Pf growth 48h)
Cc1nn(-c2ccccc2)c2sc(C(=O)N3CCOCC3)cc12	Shiga inhibitor 44, CHX counter 43
CCOC(=O)N1CCC(N2C(=O)c3ccc(C(=O)NCCOC)cc3C2=O)CC1	Pf growth 96h inconclusive
CC(C)Cn1c(=O)c2c(nc3n2CCCN3CCc2ccccc2)n(C)c1=O	Pf growth 48h 5.2µM
COc1cc(C(=O)NC(=S)Nc2ccc(NC(=O)c3ccco3)cc2)cc(OC)c1OC	none
COc1ccc(/C=C(/NC(=O)c2ccco2)C(=O)N2CCCCCC2)cc1OC	Pf growth 96h 11.7µM
CCOc1ccccc1NC(=O)n1ncc2c(C)cccc21	none
Cc1noc(C)c1C(=O)OC(C)C(=O)N(C)c1ccccc1 (stereo not drawn)	Pf growth 96h inconclusive (no result: Shiga inhibitor, CHX counter, NS1 inh)
CN(C)c1cc(-c2ccc(Cl)c(Cl)c2)oc(=O)c1Cl	none
COCCn1cnc2c1c(=O)n(CC(=O)c1ccc3c(c1)OCCO3)c(=O)n2Cc1ccccc1	CHX counter 9.7, NS1 inh inconclusive
C#CCNC(=O)C1=C[C@H](C2CCCCC2)C[C@H](OCc2ccc(CO)cc2)O1	Shiga inhibitor 52, CHX counter 14, Pf growth 48h inconclusive
COc1ccccc1CNC(=O)COc1ccc2c(c1)CCC2	Pf growth 96h inconclusive (no result: NS1 inh)
COc1ccccc1C(=O)Nc1nnc(S(=O)(=O)N(C)Cc2ccccc2)s1	SARS PLpro yeast inconclusive
COc1ccc(OCc2ccc(C(=O)O)cc2)cc1	CHX counter 18
Oc1ccc(Cl)cc1CNCC1CCCCC1	Pf growth 96h 12µM, Pf growth 48h 1.9µM (no result: Shiga inhibitor, CHX counter, NS1 inh)
Cc1[nH]c(N)nc(=S)c1CCC(=O)O	none (no result: Pf growth 96h, Shiga inhibitor, CHX counter, Pf growth 48h, SARS PLpro yeast)
Cc1cc(N2CCC(C)CC2)nc(NCc2ccccc2)n1	Pf growth 96h 7.4µM, Pf growth 48h 10µM
Cc1cccc(NC(=O)Cn2cnc3c(oc4ccccc43)c2=O)c1C	none (no result: NS1 inh)
Cc1cc(Cl)ccc1NC(=O)c1ccc2c(c1)CCN2S(C)(=O)=O	none
CCOc1ccc(NC(=O)c2ccc(NC(=S)NC3CCCCC3)cc2)cc1	Pf growth 96h inconclusive, CHX counter 23.7, Pf growth 48h inconclusive
N#Cc1ccc(CSc2nnc(COc3ccccc3)n2-c2ccccc2)cc1	Pf growth 96h inconclusive (no result: Pf growth 48h)
O=C(O)c1cnc(-c2ccccc2)nc1Sc1ccccc1Cl	none
O=C(CCC(=O)Nc1cc(C(F)(F)F)ccc1Cl)N/N=C\c1cc([N+](=O)[O-])ccc1O	Pf growth 48h 13.1µM
Cc1cc(C(=O)N/N=C\c2cc(C(C)(C)C)ccc2O)n[nH]1	Shiga inhibitor 41, CHX counter 47, Pf growth 48h 12µM, SARS PLpro yeast inconclusive
CNC(=O)c1c(NC(=O)C2=COCCO2)sc2c1CCCC2	Pf growth 96h 13µM
CCOC(=O)c1c(C)n(C)c2ccc(OCC(O)Cn3c(C)nc4ccccc43)cc12 (stereo not drawn)	Pf growth 48h 10.4µM (no result: Pf growth 96h)
COc1ccc(CCNc2nc(C)nc3c2oc2ccccc23)cc1OC	none (no result: Pf growth 48h)
Cc1cc(O)ccc1N/C=C/c1onc(C)c1[N+](=O)[O-]	Shiga inhibitor 64, CHX counter 39 (no result: NS1 inh)
Cc1c(C(=O)O)cccc1-c1ccc(/C=N/Nc2ccc(Br)cc2)o1	Shiga inhibitor 140, CHX counter 106
CC1CCCN(CC(O)COc2ccc(S(=O)(=O)N3CCCC3)cc2[N+](=O)[O-])C1 (stereo not drawn)	Pf growth 96h inconclusive, Pf growth 48h inconclusive (no result: Shiga inhibitor, CHX counter, NS1 inh)
Cc1nc(NC2=NCN(C3CCCCC3C)CN2)nc2ccccc12 (stereo not drawn)	Pf growth 96h inconclusive, Pf growth 48h 13.1µM
O=C(Nn1cnc2ccccc2c1=O)c1cccc(Cl)c1	CHX counter 44 (no result: NS1 inh)
COC(=O)c1ccccc1NC(=O)c1noc2c1CCCC2	Pf growth 96h 9.3µM
Cc1ccc2cc(CN(CCN3CCOCC3)Cc3nnnn3Cc3ccco3)c(=O)[nH]c2c1C	Pf growth 96h inconclusive
Cc1nc(-c2ccc(NC(=O)C3CCCCC3)cc2)cs1	Shiga inhibitor 136.8, CHX counter 42.9 (no result: Pf growth 96h)
CN1CCN(/C(=N\O)c2nonc2N)CC1	Pf growth 96h 15µM, NS1 inh inconclusive
COc1ccc(NC(=O)CSc2nc(C)cs2)c(OC)c1	Pf growth 96h inconclusive (no result: NS1 inh)
Cc1cccc(/C=N/Nc2nncc3ccccc23)c1	Shiga inhibitor 47, CHX counter 24 (no result: NS1 inh)
CCCc1cc(=O)oc2cc(OCC(=O)Nc3ccccn3)ccc12	Shiga inhibitor 67, CHX counter 25
Cn1cc(S(=O)(=O)N2CCc3ccccc32)cc1C(=O)NC(C)(C)C	Pf growth 48h inconclusive
COc1cc(/C=N/N2CCN(Cc3ccccc3)CC2)cc(OC)c1OC(C)=O	none
Cc1cccc(NC(=O)CNC(=O)COC(=O)c2ccco2)c1C	SARS PLpro yeast inconclusive (no result: Shiga inhibitor, CHX counter, NS1 inh)
CCCCCCCCSc1nnc(-c2ccc(OC)cc2)o1	none (no result: Pf growth 48h)
COc1ccc(C(=O)NC2CC2)cc1OC1CCN(Cc2ccccc2)CC1	Pf growth 96h inconclusive
CC(C)c1ccc(/C=N/Nc2cc(N3CCOCC3)nc(N3CCOCC3)n2)cc1	Pf growth 48h inconclusive
COc1ccc2cc(S(=O)(=O)N3CCN(C)CC3)ccc2c1	Pf growth 96h inconclusive, Pf growth 48h inconclusive
O=C(NC1CCCCC1)c1ccc(CNc2nc(=S)[nH]c3ccccc23)cc1	Pf growth 96h inconclusive, Pf growth 48h inconclusive
N#Cc1ccc(C(=O)OCC(=O)Nc2cccc(S(=O)(=O)NC3=NCCC3)c2)cc1	none (no result: Pf growth 96h, Shiga inhibitor, CHX counter, NS1 inh, Pf growth 48h)
CN1C=CC(=C2C=CN(C)C=C2)C=C1	none (no result: Pf growth 96h, NS1 inh, Pf growth 48h, SARS PLpro yeast)
O=C(CSCc1c(Cl)cccc1Cl)Nc1nccs1	Pf growth 96h inconclusive, Shiga inhibitor 109.1
Cc1ccc2oc(-c3ccc(NC(=O)c4cccnc4)cc3)nc2c1	Shiga inhibitor 62.0, CHX counter 70.0
COc1ccc2nc(SCC(=O)N3CCN(c4ccc(F)cc4)CC3)c(C#N)cc2c1	Pf growth 96h 15µM, Pf growth 48h inconclusive
COc1c(F)c(F)c(C(=O)Nc2ccccc2N2CCN(C(=O)C(C)C)CC2)c(F)c1F	Pf growth 48h 0.93µM
Cc1nc(SCC2(C)CC2(Cl)Cl)n[nH]1 (stereo not drawn)	none (no result: NS1 inh)
Cc1csc(NC(=O)CSc2nnc(-c3ccc(S(=O)(=O)N4CCCC4)cc3)o2)n1	Pf growth 48h 5.9µM (no result: Pf growth 96h)
CC(Oc1ccc(Br)cc1)C(=O)NCC(C)(C)N1CCOCC1 (stereo not drawn)	none (no result: Shiga inhibitor, CHX counter, NS1 inh)
